# Results from PubChem BioAssay (NCATS).
# Several values for one entry are separate records, joined by “and”; a condition that tells them apart may be missing. Equal entries are not always repeated. Results filed as inconclusive are left out. Where a call stands in place of a potency, no number is given. Activity calls are given as the source filed them. Unless noted, calls follow the shape of the dose curve; as a rule, active = well fitted curve in the direction sought with a large enough effect; inconclusive = small, poorly fitted or top-dose-only effect, or another doubt; inactive = no such curve, though single readings can be large; an effect the other way counts as inactive or inconclusive.
# Legend:
# [1] = qHTS assay for small molecule antagonists of retinoid X receptor alpha signaling (AID 588546; active = well fitted inhibition curve with a large enough effect in the signal ratio, with a control signal flat, not every such curve was filed as active; the % refers to the signal ratio;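 also: cells stimulated with 9-cis-retinoic acid as agonist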); details: HEK293T RXRa-UAS-bla, beta-lactamase ratio, antagonist mode; measured here: W530 green channel, cytotoxicity proxy
# How it was run: (§1)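 Beta-lactamase reporter inhibition, read as CCF4 fluorescence ratio (ex 405, em 460/530 nm) after 2 h at RT. HEK293T UAS-bla cells, 2500/well, were stimulated with 9-cis-RA at 500 or 100 nM final alongside test compound for 18 h at 37 C.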
# [2] = target: Retinoic acid receptor RXR-alpha (Homo sapiens) (UniProt P19793); experiment: as above; details: HEK293T RXRa-UAS-bla, beta-lactamase ratio, antagonist mode
# How it was run: as §1
# [3] = target: Thyroid hormone receptor beta (Homo sapiens) (UniProt P10828); experiment: qHTS assay for small molecule antagonists of thyroid hormone receptor beta signaling (AID 588547; active = well fitted inhibition curve with a large enough effect in the signal ratio, with a control signal flat, not every such curve was filed as active; the % refers to the signal ratio;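 also: cells stimulated with 0.4 nM T3 agonist during compound exposure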); details: TR-UAS-bla HEK293, beta-lactamase ratio, antagonist mode, 18 h
# How it was run: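 Inhibition of T3-driven (0.4nM final) beta-lactamase reporter activity was measured over 0.59 nM to 92 uM compound after 18 h at 37 C. The cells were GripTite HEK293 TR-UAS-bla in charcoal/dextran-stripped serum, with CCF4 ratio read-out and IC50 from Hill fits.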
# [4] = target: Voltage-gated inwardly rectifying potassium channel KCNH2 (Homo sapiens) (UniProt Q12809); experiment: qHTS Assay for Small Molecule Inhibitors of the Human hERG Channel Activity (AID 588834); details: U2OS BacMam hERG, FluxOR thallium flux fluorescence; series mostly up to 46.1 µM;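 also: top concentration of the series differs between compounds; lower thallium flux fluorescence means stronger hERG block; nearly all actives have a fitted effect of over 50% in size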
# How it was run: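 Thallium serves as surrogate for K+ influx through BacMam-delivered hERG in U2OS cells. Compounds are added for about 10 minutes after dye loading; stimulation buffer then starts flux, monitored kinetically on FDSS.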
# [5] = target: Luciferin 4-monooxygenase (Photinus pyralis) (UniProt P08659); experiment: Biochemical firefly luciferase enzyme assay for NPC (AID 624030);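 also: purified P. pyralis luciferase at 10 nM with luciferin and ATP substrate; nearly all actives have a fitted effect of over 70% in size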; details: purified P. pyralis luciferase, luminescence, 5 min; series mostly up to 58.6 µM
# How it was run: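 Direct inhibition of firefly luciferase enzyme (10 nM final, 50 mM Tris Acetate) assessed by luminescence within 5 minutes. Percent activity scaled between DMSO and PTC124 positive control, with concentration-effect curves classified by fit quality and response.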
# [6] = S16 Schwann cell viability assay (CellTiter-Glo assay) (AID 624031); details: S16 rat Schwann cells viability, 24 h; series mostly up to 57.5 µM;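 also: cellular ATP luminescence as a viability measure; nearly all actives have a fitted effect of over 70% in size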
# How it was run: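 Luminescent ATP read-out (CellTiter-Glo) after 24 h compound exposure of native S16 rat Schwann cells at 37 °C. Signals were normalized between cell-free wells and DMSO-treated cells, set as 0% activity.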
# [7] = S16 Schwann cell PMP22 intronic element firefly luciferase assay (AID 624032); details: S16 rat Schwann cells, PMP22 element FLuc, 24 h; series mostly up to 57.5 µM; also: nearly all actives have a fitted effect of over 30% in size
# How it was run: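 Luciferase reporter of PMP22 intronic-element expression in stably transfected S16 rat Schwann cells, read by ONE-Glo luminescence after 24 h compound exposure at 37 C. Activity scaled between DMSO (0%) and positive-control PTC124; concentration-effect curves quality-classified.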
# [8] = S16 Schwann cell PMP22 intronic element beta-lactamase assay (AID 624044; calls by dose curve; also: nearly all actives have a fitted effect of over 15% in size); details: S16 rat Schwann cells, PMP22 element beta-lactamase FRET, 24 h; series mostly up to 38.3 µM
# How it was run: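 Beta-lactamase reporter under a PMP22 intronic regulatory element in stable S16 rat Schwann cells; 24 h compound exposure. 460 nm blue signal normalized between DMSO (0%) and potassium clavulanate, with 535 nm FRET tracking viability; curves classed by r2 and response.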
# Retinoic acid receptor RXR-alpha (Homo sapiens), sequence (P19793 whole entry, looked up): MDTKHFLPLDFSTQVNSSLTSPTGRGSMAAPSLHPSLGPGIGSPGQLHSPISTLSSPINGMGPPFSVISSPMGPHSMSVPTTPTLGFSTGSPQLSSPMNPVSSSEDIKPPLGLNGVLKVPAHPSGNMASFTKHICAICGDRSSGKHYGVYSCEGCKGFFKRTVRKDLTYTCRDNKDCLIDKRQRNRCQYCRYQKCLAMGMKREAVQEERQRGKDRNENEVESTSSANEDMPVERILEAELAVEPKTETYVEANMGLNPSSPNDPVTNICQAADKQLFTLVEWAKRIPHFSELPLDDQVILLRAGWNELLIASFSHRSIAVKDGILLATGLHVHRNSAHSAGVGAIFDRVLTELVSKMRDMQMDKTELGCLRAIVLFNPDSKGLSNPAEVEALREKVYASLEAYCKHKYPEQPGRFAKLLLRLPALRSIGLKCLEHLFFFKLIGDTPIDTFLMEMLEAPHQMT
# Luciferin 4-monooxygenase (Photinus pyralis), sequence (P08659 whole entry, looked up): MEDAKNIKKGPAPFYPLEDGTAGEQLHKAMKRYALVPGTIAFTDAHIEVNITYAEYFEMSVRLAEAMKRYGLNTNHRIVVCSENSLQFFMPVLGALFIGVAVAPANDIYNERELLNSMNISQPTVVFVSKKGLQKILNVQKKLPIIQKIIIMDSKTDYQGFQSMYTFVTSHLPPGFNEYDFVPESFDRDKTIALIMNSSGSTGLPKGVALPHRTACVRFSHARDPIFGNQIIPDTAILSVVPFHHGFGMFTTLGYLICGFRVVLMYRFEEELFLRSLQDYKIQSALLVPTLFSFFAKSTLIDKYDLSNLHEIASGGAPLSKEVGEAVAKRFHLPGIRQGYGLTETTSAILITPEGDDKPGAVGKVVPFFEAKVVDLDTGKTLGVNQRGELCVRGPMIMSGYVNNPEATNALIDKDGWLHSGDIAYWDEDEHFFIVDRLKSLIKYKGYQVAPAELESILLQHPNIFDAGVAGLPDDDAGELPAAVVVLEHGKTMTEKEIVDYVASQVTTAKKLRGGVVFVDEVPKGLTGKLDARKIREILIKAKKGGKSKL
# Thyroid hormone receptor beta (Homo sapiens), sequence (P10828 whole entry, looked up): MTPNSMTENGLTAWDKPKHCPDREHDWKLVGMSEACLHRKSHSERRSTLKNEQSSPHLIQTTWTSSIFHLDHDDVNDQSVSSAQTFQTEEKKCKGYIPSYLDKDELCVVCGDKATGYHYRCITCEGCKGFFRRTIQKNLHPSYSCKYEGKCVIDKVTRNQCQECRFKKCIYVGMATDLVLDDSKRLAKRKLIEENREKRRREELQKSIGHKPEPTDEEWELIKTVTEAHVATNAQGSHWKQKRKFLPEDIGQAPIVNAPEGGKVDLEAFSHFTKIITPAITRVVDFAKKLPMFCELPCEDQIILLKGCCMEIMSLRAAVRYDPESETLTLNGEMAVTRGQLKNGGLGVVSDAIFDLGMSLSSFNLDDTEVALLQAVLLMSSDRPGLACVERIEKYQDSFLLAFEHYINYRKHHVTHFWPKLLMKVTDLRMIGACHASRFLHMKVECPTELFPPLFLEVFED
# Voltage-gated inwardly rectifying potassium channel KCNH2 (Homo sapiens), sequence (Q12809 whole entry, looked up): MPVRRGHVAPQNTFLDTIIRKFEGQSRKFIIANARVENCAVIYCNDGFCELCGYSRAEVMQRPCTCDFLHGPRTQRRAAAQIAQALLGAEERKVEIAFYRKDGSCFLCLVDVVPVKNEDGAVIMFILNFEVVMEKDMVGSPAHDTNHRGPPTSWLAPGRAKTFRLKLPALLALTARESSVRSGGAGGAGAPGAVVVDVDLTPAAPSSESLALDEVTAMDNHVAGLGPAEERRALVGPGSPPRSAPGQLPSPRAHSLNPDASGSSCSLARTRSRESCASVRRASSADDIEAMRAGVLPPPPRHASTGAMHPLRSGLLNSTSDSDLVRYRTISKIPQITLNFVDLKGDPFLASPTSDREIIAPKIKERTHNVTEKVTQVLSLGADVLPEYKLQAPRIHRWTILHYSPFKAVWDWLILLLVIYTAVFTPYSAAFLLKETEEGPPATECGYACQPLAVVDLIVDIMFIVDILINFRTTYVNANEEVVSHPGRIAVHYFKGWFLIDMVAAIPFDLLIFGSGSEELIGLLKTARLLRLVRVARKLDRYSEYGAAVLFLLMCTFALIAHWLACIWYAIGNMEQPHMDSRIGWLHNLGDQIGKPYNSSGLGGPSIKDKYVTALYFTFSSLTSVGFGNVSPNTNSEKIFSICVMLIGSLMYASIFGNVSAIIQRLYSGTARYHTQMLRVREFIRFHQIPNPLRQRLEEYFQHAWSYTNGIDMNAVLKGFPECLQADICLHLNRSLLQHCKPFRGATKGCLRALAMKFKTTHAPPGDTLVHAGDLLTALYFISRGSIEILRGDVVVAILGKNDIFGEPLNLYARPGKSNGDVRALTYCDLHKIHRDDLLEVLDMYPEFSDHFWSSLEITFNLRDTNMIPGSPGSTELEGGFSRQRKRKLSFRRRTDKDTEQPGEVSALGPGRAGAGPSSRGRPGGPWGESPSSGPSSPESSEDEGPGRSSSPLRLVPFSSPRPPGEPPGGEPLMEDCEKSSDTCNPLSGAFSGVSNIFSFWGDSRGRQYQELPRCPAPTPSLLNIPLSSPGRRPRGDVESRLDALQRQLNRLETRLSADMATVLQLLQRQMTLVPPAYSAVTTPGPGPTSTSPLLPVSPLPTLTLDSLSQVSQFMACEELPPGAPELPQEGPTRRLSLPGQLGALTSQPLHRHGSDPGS
compound,measurement,setting,value
CC(O)COc1ccccc1 (stereo unspecified),max response,[1],-7.54%
same,max response,[2],-2.29% (inactive)
same,activity change % (negative = inhibition),[3],-6.45% (inactive)
same,Potency,[4],inactive
same,Potency,[5],inactive
same,Potency,[6],inactive
same,Potency,[7],inactive
CN(N=O)C(=O)N[C@@H]1[C@@H](O)[C@H](O)[C@@H](CO)O[C@@H]1O,Potency,[4],inactive
CCOC(=O)c1ccc(O)cc1,max response,[1],-7.61%
same,max response,[2],4.29% (inactive)
same,activity change % (negative = inhibition),[3],-5.55% (inactive)
same,Potency,[4],inactive
same,Potency,[6],inactive
same,Potency,[7],inactive
same,Potency,[8],inactive
O=C1O[C@H]([C@@H](O)CO)C(O)=C1O,max response,[1],-3.01%
same,max response,[2],1.04% (inactive)
same,activity change % (negative = inhibition),[3],4.68% (inactive) and -9.73% (inactive)
same,Potency,[4],inactive
same,Potency,[5],inactive
same,Potency,[6],inactive
same,Potency,[7],inactive
CCCCC(CC)COC(=O)c1ccccc1O (stereo unspecified),max response,[1],-3.04%
same,max response,[2],6.6% (inactive)
same,activity change % (negative = inhibition),[3],12.6% (inactive)
same,Potency,[4],inactive
same,Potency,[5],inactive
same,Potency,[6],inactive
CC1=C(/C=C/C(C)=C/C=C/C(C)=C/C(=O)O)C(C)(C)CCC1,activity change % (negative = inhibition),[3],3.37% (inactive)
same,Potency,[6],inactive
same,Potency,[7],inactive
Cc1ncc(COP(=O)(O)O)c(C=O)c1O,Potency,[4],inactive
same,Potency,[5],inactive
same,Potency,[6],inactive
CO/N=C(\C(=O)N[C@@H]1C(=O)N2C(C(=O)O)=C(CSc3nc(=O)c(O)nn3C)CS[C@H]12)c1csc(N)n1,Potency,[4],inactive
C[C@@H](O)[C@H](N)C(=O)O,Potency,[4],inactive
N[C@@H](CSSC[C@H](N)C(=O)O)C(=O)O,Potency,[4],inactive
CS(=O)(=O)c1ccc([C@@H](O)[C@@H](CF)NC(=O)C(Cl)Cl)cc1,Potency,[4],inactive
O=C(Oc1ccccc1C(=O)O)c1ccccc1O,Potency,[4],inactive
same,Potency,[5],inactive
same,Potency,[6],inactive
CC1(C)S[C@@H]2[C@H](NC(=O)Cc3ccccc3)C(=O)N2[C@H]1C(=O)O (tested in a mixture with another compound),Potency,[4],inactive
C[C@]12CC[C@@H]3c4ccc(O)cc4CC[C@H]3[C@@H]1CC[C@@H]2OC(=O)CCC1CCCC1,Potency,[4],inactive
COc1ccc2cc1Oc1cc3c(cc1OC)CC[N+](C)(C)[C@H]3Cc1ccc(cc1)Oc1c(OC)c(OC)cc3c1[C@@H](C2)[N+](C)(C)CC3,Potency,[4],inactive
Cc1ncc([N+](=O)[O-])n1CC(O)CCl (stereo unspecified),Potency,[4],inactive
O=Cc1ccccc1C=O,Potency,[4],inactive
same,Potency,[5],inactive
CCN(CC)C(=O)Nc1ccc(OCC(O)CNC(C)(C)C)c(C(C)=O)c1 (stereo unspecified),Potency,[4],inactive
C=CCn1c(=O)n([C@@H]2O[C@H](CO)[C@@H](O)[C@H]2O)c2nc(N)[nH]c(=O)c21,Potency,[4],inactive
CC1=C(C/C=C(\C)CCC[C@H](C)CCC[C@H](C)CCCC(C)C)C(=O)c2ccccc2C1=O,Potency,[4],inactive
N[C@H](C(=O)O)c1ccc(O)cc1,Potency,[4],inactive
